Calls of active or inactive are those of the source.
Key:
[1] = A549 cell viability effects, profiling panel, calcein-AM fluorescence, 48 h, basal (AID 1162); conditions: higher = more signal
[2] = adipocyte viability effects, profiling panel, cell-based, 3T3-L1 adipocytes, calcein-AM fluorescence, 48 h, basal (AID 1163); conditions: 3T3-L1 adipocytes viability, higher = more signal
[3] = HepG2 cell viability effects, profiling panel, calcein-AM fluorescence, 48 h, basal (AID 1164); conditions: higher = more signal
[4] = MM1S cell viability effects, profiling panel, calcein-AM fluorescence, 48 h, basal (AID 1165); conditions: higher = more signal;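 further: viability of MM1S multiple myeloma cells under basal unstimulated conditions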
[5] = basal RPMI8226 viability, no added stimulus, profiling panel, cell-based, calcein-AM fluorescence, 48 h, PK04 Diversity Set (AID 1166); conditions: RPMI8226 myeloma viability, higher = more signal;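 further: cells grown under basal conditions without added stimulus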
[6] = basal HepG2 mitochondrial membrane potential changes, profiling panel, cell-based, JC-1 fluorescence, 24 h, 100 nL compound (AID 1167); conditions: higher = more signal
[7] = basal 3T3-L1 adipocyte mitochondrial potential changes, profiling panel, cell-based, JC-1 fluorescence, 3T3-L1 adipocytes, 24 h, 100 nL compound (AID 1168); conditions: JC-1 mitochondrial fluorescence, higher = more signal, called active from +8 up or from −8 down
[8] = basal RPMI8226 mitochondrial membrane potential changes, profiling panel, cell-based, JC-1 fluorescence, 24 h, 100 nL compound (AID 1169); conditions: RPMI8226 myeloma, JC-1 mitochondrial potential fluorescence, higher = more signal
[9] = basal MM1S mitochondrial membrane potential changes, profiling panel, cell-based, JC-1 fluorescence, 24 h, 100 nL compound (AID 1170); conditions: higher = more signal
[10] = A549 lung cancer cell viability effects, profiling panel, resazurin fluorescence, 24 h, PK04 Diversity Set (AID 1171); conditions: higher = more signal, called active from +8 up or from −8 down
Further: test concentration not given here.

Q: What does the source list for CC(C)C(=C=CC[C@H](O)c1cccc(OCCO)c1)C[C@H](O)COCc1ccccc1?
A: z-score [1]: -0.0353; z-score [2]: -0.27; z-score [3]: -0.0485; z-score [4]: 0.0675; z-score [5]: -0.524; z-score [6]: -0.42; z-score [7]: -0.711 (inactive); z-score [8]: 0.259; z-score [9]: -0.615; z-score [10]: 1.25 (inactive)

Q: With CC(C)(C)OC(=O)CC[C@]1(C(=O)N2CCCCC2)N=C(c2ccc(OCCCO)cc2)O[C@H]1c1ccccc1N=[N+]=[N-] as the compound, how does the z-score [1] read?
A: 1.12

Q: And the z-score [2]?
A: 0.768

Q: And the z-score [3]?
A: 0.63

Q: What about the z-score [4] of the same compound?
A: -2.03

Q: What about the z-score [5] of the same compound?
A: -0.99

Q: And the z-score [6]?
A: 1.18

Q: And the z-score [7]?
A: 1.92 (inactive)

Q: And the z-score [8]?
A: -0.862

Q: What about the z-score [9] of the same compound?
A: -0.715

Q: What about the z-score [10] of the same compound?
A: -0.0762 (inactive)

Q: With Cc1ccc(S[C@]2(C(=O)NC3CC3)CC(=O)N(C3CCCCC3)[C@@H]2c2ccc(CO)cc2I)cc1 as the compound, how does the z-score [1] read?
A: 1.07

Q: And the z-score [2]?
A: -0.07

Q: And the z-score [3]?
A: 1.12

Q: What about the z-score [4] of the same compound?
A: -2.5

Q: What about the z-score [5] of the same compound?
A: -1.7

Q: What about the z-score [6] of the same compound?
A: 1.62

Q: What about the z-score [7] of the same compound?
A: 0.124 (inactive)

Q: And the z-score [8]?
A: -0.558

Q: And the z-score [9]?
A: -1.2

Q: What about the z-score [10] of the same compound?
A: -0.0731 (inactive)

Q: For COC(=O)C[C@@H]1C[C@H](C)[C@]2(O1)C(=O)N(Cc1ccccc1)c1ccc(NC(C)=O)cc12, which z-score [1] is on record?
A: -0.0958

Q: What about the z-score [2] of the same compound?
A: 0.663

Q: What about the z-score [3] of the same compound?
A: -0.258

Q: And the z-score [4]?
A: 0.186

Q: What about the z-score [5] of the same compound?
A: -0.804

Q: What about the z-score [6] of the same compound?
A: -0.0913

Q: And the z-score [7]?
A: -0.551 (inactive)

Q: What about the z-score [8] of the same compound?
A: -0.183

Q: And the z-score [9]?
A: 0.229

Q: What about the z-score [10] of the same compound?
A: -0.982 (inactive)

Q: For N#Cc1ccc(NN2C(C(O)C3CCCCC3)C=CC3C(=O)N(c4ccccc4)C(=O)C32)cc1 (stereo not given), which z-score [1] is on record?
A: -0.669

Q: What about the z-score [2] of the same compound?
A: -0.515

Q: What about the z-score [3] of the same compound?
A: 0.595

Q: What about the z-score [4] of the same compound?
A: -0.185

Q: What about the z-score [5] of the same compound?
A: -0.32

Q: And the z-score [6]?
A: -2.19

Q: And the z-score [7]?
A: -2.17 (inactive)

Q: And the z-score [8]?
A: 0.234

Q: And the z-score [9]?
A: 0.318

Q: What about the z-score [10] of the same compound?
A: -0.609 (inactive)

Q: With CS(=O)(=O)CCOC(=O)C1=CC(CCCO)=CC(c2cccs2)N(Cc2cc3c(cc2Br)OCO3)C=C1C(=O)OCCS(C)(=O)=O (stereo not given) as the compound, how does the z-score [1] read?
A: 1.55

Q: What about the z-score [2] of the same compound?
A: 0.46

Q: What about the z-score [3] of the same compound?
A: 0.392

Q: And the z-score [4]?
A: -0.121

Q: What about the z-score [5] of the same compound?
A: 0.377

Q: What about the z-score [6] of the same compound?
A: 1.09

Q: And the z-score [7]?
A: 0.252 (inactive)

Q: What about the z-score [8] of the same compound?
A: -0.308

Q: What about the z-score [9] of the same compound?
A: -0.579

Q: And the z-score [10]?
A: 0.885 (inactive)

Q: With O=C1C2C=CC(C(O)c3ccc(B(O)O)cc3)N(Nc3ccccc3)C2C(=O)N1c1ccccc1 (stereo not given) as the compound, how does the z-score [1] read?
A: -1.52

Q: And the z-score [2]?
A: -0.305

Q: And the z-score [3]?
A: -1.38

Q: What about the z-score [4] of the same compound?
A: -1.74

Q: What about the z-score [5] of the same compound?
A: -2.12

Q: What about the z-score [6] of the same compound?
A: -2.75

Q: What about the z-score [7] of the same compound?
A: -0.654 (inactive)

Q: What about the z-score [8] of the same compound?
A: -0.162

Q: And the z-score [9]?
A: -0.613

Q: What about the z-score [10] of the same compound?
A: -0.742 (inactive)

Q: With CCCCC=C[C@@H](NC(=O)c1ccc(C(=O)OC)cc1)c1ccccc1 as the compound, how does the z-score [1] read?
A: -1.19

Q: What about the z-score [2] of the same compound?
A: -0.87

Q: And the z-score [3]?
A: -0.721

Q: What about the z-score [4] of the same compound?
A: -2.31

Q: What about the z-score [5] of the same compound?
A: -2.6

Q: And the z-score [6]?
A: -1.33

Q: What about the z-score [7] of the same compound?
A: -0.346 (inactive)

Q: What about the z-score [8] of the same compound?
A: -0.862

Q: What about the z-score [9] of the same compound?
A: -1.38

Q: And the z-score [10]?
A: 3.37 (inactive)

Q: For Cc1ccc(S[C@]2(C(=O)O)CC(=O)N(C3Cc4ccccc4C3)[C@@H]2c2ccc(CO)cc2I)cc1, which z-score [1] is on record?
A: 0.214

Q: And the z-score [2]?
A: 0.278

Q: What about the z-score [3] of the same compound?
A: -0.671

Q: And the z-score [4]?
A: -2.95

Q: What about the z-score [5] of the same compound?
A: -2.88

Q: And the z-score [6]?
A: 0.0324

Q: What about the z-score [7] of the same compound?
A: -0.939 (inactive)

Q: And the z-score [8]?
A: -0.137

Q: And the z-score [9]?
A: -0.717

Q: What about the z-score [10] of the same compound?
A: 0.477 (inactive)

Q: Which z-score [1] does the source give for C=C[C@@H](COC(C)=O)N(Cc1ccc([N+](=O)[O-])cc1)S(=O)(=O)c1ccc(Br)cc1 here?
A: 1.97

Q: And the z-score [2]?
A: -0.306

Q: What about the z-score [3] of the same compound?
A: 0.452

Q: What about the z-score [4] of the same compound?
A: 1.3

Q: And the z-score [5]?
A: 0.647

Q: What about the z-score [6] of the same compound?
A: 0.64

Q: What about the z-score [7] of the same compound?
A: 0.0569 (inactive)

Q: And the z-score [8]?
A: 0.667

Q: And the z-score [9]?
A: 0.198

Q: What about the z-score [10] of the same compound?
A: 2.05 (inactive)

Q: What does the source list for CC(C)(C)N1CC=CC23O[C@@H]4C=CCOC(=O)[C@@H]4[C@H]2C(=O)N(CCCCCO)[C@@H]3C1=O (stereo not given in full)?
A: z-score [1]: -0.52; z-score [2]: 0.468; z-score [3]: -0.542; z-score [4]: -0.341; z-score [5]: 0.606; z-score [6]: -0.667; z-score [7]: -0.173 (inactive); z-score [8]: 0.828; z-score [9]: 0.388; z-score [10]: -1.08 (inactive)

Q: Which z-score [1] does the source give for O=c1cccc(C=Cc2ccccc2)o1 here?
A: -0.523

Q: What about the z-score [2] of the same compound?
A: -0.601

Q: And the z-score [3]?
A: 0.645

Q: And the z-score [4]?
A: -0.571

Q: And the z-score [5]?
A: -0.743

Q: What about the z-score [6] of the same compound?
A: 0.053

Q: What about the z-score [7] of the same compound?
A: 0.355 (inactive)

Q: And the z-score [8]?
A: 0.629

Q: And the z-score [9]?
A: -0.969

Q: What about the z-score [10] of the same compound?
A: 0.261 (inactive)

Q: Which results are given for CO[C@H]1O[C@H](CO)[C@@H](OC(=O)Nc2ccc3c(c2)OCO3)[C@H](OC(=O)Nc2ccccc2)[C@H]1OC(=O)Nc1ccccc1?
A: z-score [1]: -2.08; z-score [2]: 1.11; z-score [3]: -2.7; z-score [4]: -1.67; z-score [5]: -2.56; z-score [6]: -0.812; z-score [7]: 1.42 (inactive); z-score [8]: -0.442; z-score [9]: -1.37; z-score [10]: -3.25 (inactive)

Q: Which z-score [1] does the source give for C=CCNC(=O)[C@@H]1[C@H]2C(=O)O[C@H](c3ccccc3)[C@H](c3ccccc3)N2[C@H](c2ccc(OCCO)cc2)[C@@]12C(=O)Nc1ccccc12 here?
A: 1.66

Q: And the z-score [2]?
A: 1.59

Q: And the z-score [3]?
A: 0.521

Q: And the z-score [4]?
A: 0.491

Q: What about the z-score [5] of the same compound?
A: 0.0581

Q: And the z-score [6]?
A: -0.912

Q: And the z-score [7]?
A: 1.01 (inactive)

Q: And the z-score [8]?
A: -0.725

Q: What about the z-score [9] of the same compound?
A: 0.224

Q: And the z-score [10]?
A: -0.0995 (inactive)

Q: Which results are given for CS(=O)(=O)CCOC(=O)C1=CC(c2ccc(CO)cc2)=CC(C2CC2)N(Cc2cc3c(cc2Br)OCO3)C=C1C(=O)OCCS(C)(=O)=O (stereo not given)?
A: z-score [1]: -0.261; z-score [2]: -0.14; z-score [3]: 1.04; z-score [4]: -2.68; z-score [5]: -2.41; z-score [6]: 2.99; z-score [7]: 0.253 (inactive); z-score [8]: -0.787; z-score [9]: -1.8; z-score [10]: -1.14 (inactive)

Q: Which z-score [1] does the source give for CCC(CC)C(O)C1C=CC2C(=O)N(c3ccccc3)C(=O)C2N1Nc1ccc(C#N)cc1 (stereo not given) here?
A: 0.313

Q: What about the z-score [2] of the same compound?
A: -0.534

Q: What about the z-score [3] of the same compound?
A: -0.136

Q: And the z-score [4]?
A: 0.436

Q: What about the z-score [5] of the same compound?
A: -0.452

Q: And the z-score [6]?
A: -1.03

Q: And the z-score [7]?
A: -1.29 (inactive)

Q: And the z-score [8]?
A: -0.659

Q: What about the z-score [9] of the same compound?
A: -0.0284

Q: What about the z-score [10] of the same compound?
A: 0.158 (inactive)
